{"source": "PubChem BioAssay (NCI)", "note": "Compounds without any hit were thinned out: in the full panel of roughly 83,000, 20% have a hit.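 Activity criterion: percent growth below 10, measured after cells in 96-well plates were exposed to a single compound concentration for 48 hours.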 A number with no mark means an inactive call. Activity calls are given as the source filed them.", "data": [{"system": "MDA-MB-468 breast", "experiment": "NCI-60 one-dose screen, 48 h (100 = growth as untreated, 0 = no growth, -100 = all killed)", "conditions": "10 µM unless noted", "values": [{"smiles": "COc1ncc(-c2ccc3nccc(-c4ccnnc4)c3c2)cc1NS(=O)(=O)c1ccc(F)cc1F", "growth": "-73% (active)"}, {"smiles": "Cc1nc(C)c(-c2nn3c(-c4cccc(F)c4)nnc3s2)s1", "growth": "89.5%"}, {"smiles": "COc1ccc(-c2cnc(N)nc2-c2ccc(OC)cc2O)cc1", "growth": "92.5%"}, {"smiles": "Nc1nc2ncc(CCNc3ccc(C(=O)NC(CCC(=O)O)C(=O)O)cc3)nc2c(=O)[nH]1", "note": "(stereo not given)", "growth": "96.7%"}, {"smiles": "CCOC(=O)/C(=C/c1ccc([N+](=O)[O-])cc1)C(=O)c1ccccc1", "growth": "21.3%"}, {"smiles": "C#Cc1cccc(Nc2ncnc3cc(OC)c(OCCCCCCC(=O)NO)cc23)c1", "growth": "-44.4% (active)"}, {"smiles": "Cc1ccc(OCCOCCOCCOc2ccc(C)n(O)c2=S)c(=S)n1O", "growth": "12.1%"}, {"smiles": "CCN(CC)CCOc1ccc(/C(=C(\\C)c2ccc(Cl)cc2)c2ccc(Cl)cc2)cc1", "growth": "70.6%"}, {"smiles": "CCN(CC)c1ccc(/C=C(\\C#N)c2cc3ccccc3[nH]2)cc1", "growth": "47.3%"}, {"smiles": "CCCCCCNC(=O)Oc1ccc(/C(=C(/C)c2ccccc2)c2ccc(OCCN3CCCCCC3)cc2)cc1", "growth": "9.72% (active)"}, {"smiles": "O=C(/C=C/c1cccc(Cl)c1)c1ccc(O)c(CN2CCN(c3cc4c(cc3F)c(=O)c(C(=O)O)cn4C3CC3)CC2)c1", "growth": "28.8%"}, {"smiles": "CCN(CC)CC(=O)Nc1c(C)cc(C(=O)NN)cc1C", "growth": "107%"}, {"smiles": "CCCn1cnc2c(c1=N)C(c1ccc(Cl)cc1)c1sc3c(CC)cccc3c1O2", "note": "(stereo not given)", "growth": "5.23% (active)"}, {"smiles": "CCOc1ccc(/C=C\\C(=O)O)cc1", "growth": "121%"}, {"smiles": "COc1ccc(CCN2CCCN3C2=Nc2ccccc2S3(=O)=O)cc1", "growth": "5.24% (active)"}, {"smiles": "C=CCNCCN1C(=O)c2ccc3c4c(ccc(c24)C1=O)C(=O)N(CCNCC=C)C3=O", "growth": "-89.1% (active)"}, {"smiles": "O=C1c2ccccc2C(=O)c2c1ccc(C(Br)Br)c2Cl", "growth": "-12.6% (active)"}, {"smiles": "CCCCOC(OCCCC)c1ccccc1", "growth": "104%"}, {"smiles": "Nc1nc(-c2ccc(F)cc2)cc(-c2cnn(-c3ccccc3)n2)n1", "growth": "104%"}, {"smiles": "O=S(=O)(O)CCI", "growth": "91.8%"}, {"smiles": "OC1Cc2ccccc2C1", "growth": "105%"}, {"smiles": "C=C1C(=O)O[C@H]2[C@H]1CC/C(COC(=O)c1c[nH]c3ccccc13)=C\\CC[C@@]1(C)O[C@@H]21", "growth": "-68.5% (active)"}, {"smiles": "c1ccc2cc(C[n+]3ccn(CCCCCCCCCCCCn4cc[n+](Cc5ccc6ccccc6c5)c4)c3)ccc2c1", "growth": "-81.7% (active)"}, {"smiles": "O=C1/C(=C/c2ccc(O)cc2O)N=C2SCCCN12", "growth": "96.1%"}, {"smiles": "C=C[C@@H]1C[C@H](O)Cc2cc(F)ccc2N1", "growth": "88.7%"}, {"smiles": "COc1ccc2nc(NC(=O)/C(=C/c3cc(OC)c(OC)c(OC)c3)c3ccc(OC)c(OC)c3)sc2c1", "growth": "109%"}, {"smiles": "COc1cc(/C=C/C(=O)N2c3ccccc3CC2C)c(OC)c2c1OCO2", "note": "(stereo not given)", "growth": "86.9%"}, {"smiles": "Cc1ccc(F)c(NC(=O)Nc2ccc(-c3cccc4[nH]nc(N)c34)cc2)c1", "growth": "15.7%"}, {"smiles": "CCOC(=O)c1nnn(Cc2cc(=O)oc3ccc(O)cc23)c1C", "growth": "108%"}, {"smiles": "N#CCCCCCCCCCCC#N", "growth": "112%"}, {"smiles": "NC(N)=N/N=C/c1ccc(-c2ccc(-c3cc(Cl)cc(Cl)c3)s2)cc1", "growth": "-47.1% (active)"}, {"smiles": "O=C1c2cccnc2C(=O)c2nc3cc(N4CCN(C5CC5)CC4)ccc3nc21", "growth": "-22% (active)"}, {"smiles": "COC(=O)CNC(=O)c1ccc(NC(=O)c2[nH]c(C)c(Cl)c2Cl)c(O[C@H]2CCNC2)c1", "growth": "112%"}, {"smiles": "COc1ccc2c(c1)c(-c1nn3c(=O)cc(-c4ccccc4)nc3s1)cn2C", "growth": "20.1%"}, {"smiles": "CN1C(=O)N(C)C2C1NN=c1s/c(=C\\c3ccc(C(F)(F)F)cc3)c(=O)n12", "note": "(stereo not given)", "growth": "-2.71% (active)"}, {"smiles": "N#Cc1cnc2cc(OC[C@H](O)CO)c(NC(=O)CC3CSSC3)cc2c1Nc1ccc(OCc2cccc(F)c2)c(Cl)c1", "growth": "-78.3% (active)"}, {"smiles": "CC(=O)Oc1c(Cl)cccc1-c1ccccc1", "growth": "100%"}, {"smiles": "O=C(Oc1ccc([N+](=O)[O-])cc1)c1ccc(CBr)cc1", "growth": "84.9%"}, {"smiles": "O=C1/C(=C/c2ccccc2Cl)CCc2ccccc21", "growth": "101%"}, {"smiles": "Cc1ccc(NC(=O)Cn2nncc2CN2C(=O)CSC2=O)cc1C", "growth": "95.5%"}]}]}
